{"source": "paper PMC12864922", "about": "“TDP-43 directly inhibits mRNA accumulation in neurites through modulation of mRNA stability”", "binders": {"B1": {"name": "ENSMUSG00000029028.98|Lrrc47 (ssRNA)", "RNA": "GGGAGUUCUACAGUCCGACGAUCGCUUCGAUAUCCGCAUGCUAUGUGGGUGUGCUGUAGAUUCUGUGUAACUGGUUCUUUGCUGUUUCUCUGGGUGUUUUAAGGUGUCUGCUUUUGUCCAGGUGACUGUGGUAAUGUGAGUUUGCAUCAUCAUCAUAGCUCCAAUGUGACUCUCCUGUCUCCUGUCCUCAUGGAUCACUCAGUAACUGCUGGGGAUGUUCUGAAUCAUGUGGCCUGUGGCCGUGCUGGAGAGUCAGGUUGAACGCAGGCAUUCUAUUGAACAGUAUUUAUUUUUCUACAACAUCUCUUGCGGUCGCACUAGUGUGGAAUUCUCGGGUGUCAAGG"}, "B2": {"name": "ENSMUSG00000090935.301|Synj2bp|248:252 (ssRNA)", "RNA": "GGGAGUUCUACAGUCCGACGAUCGCUUCGAUAUCCGCAUGCUAGCCUUAGUUGCUAUUUUACAGUACUGUUAAAGGAUCCAUUGGCAUGGGAUGGGAAGCAGCAGGGCCCAAUCAACCAUCAAGACAUCUGAAAAAGAUCAUGUCUCAAGGUGGCACUUGAGCCUUCAAAACUGCUUAACAAUUCUCAGUUUCUAGUGUCAGACAAAAAGCCUAAGGGAAGGAACUGCCCUCCUGGUAGGAUGGACCUGAAUCAGCCUGCUUCUGACUGAGUUAGGAUGAGAAGGCAUUGCAUACGGUUUUCUCUCUUGCGGUCGCACUAGUGUGGAAUUCUCGGGUGUCAAGG"}, "B3": {"name": "ENSMUSG00000032194.203|Kank2 (ssRNA)", "RNA": "GGGAGUUCUACAGUCCGACGAUCGCUUCGAUAUCCGCAUGCUACUGCACCUUUCUCUAACUGGGGUUCCUUUCUGGCCCCAGGAUCUCAGUGUGGUUCGUGGGGGGAUUUUGUUGUUGUUUCUUUGUUUCUUUUCUUCAUAAAGAAGAAAAAGGAAACAACUUCUAGAUGUGCCUUGCGAUAGGGAGGACUUUGUCCUCUCAAGUCUCCCUGUCGUAUCCAGAUCACAGCUGAACCCACUGGGCCUUGGCGCCAAACCUCAGCAGGGCAGCAUUGAGACUCAUGGACUAAAGGAAAGUGUUCACUCUUGCGGUCGCACUAGUGUGGAAUUCUCGGGUGUCAAGG"}, "B4": {"name": "ENSMUSG00000043670.75|Diras1|97:102 (ssRNA)", "RNA": "GGGAGUUCUACAGUCCGACGAUCGCUUCGAUAUCCGCAUGCUAUUUGAUCCCUGUGGAUCUGAAAACAGGGACCUGGCUAAGGAACUGCUCAUCCCAGUCAGGCCCAGAGAGGUUACCUUGCCUCUCCAUCUCUGUCCCACACACCCCAGCCAUGCCCACUGUCCCUGUCCCUCACAUUCUAUCACUGUGACCUCUGGGGAGUGCCCAUUGACCUCAUCUUCCUUCACUAAUAUCUUAUUUCUUUCACCUGAUCCUGUCCUUUCCCCGUGACCUCUGACCUGUGGCCUUCCCUGGGUCCAGAACUCUUGCGGUCGCACUAGUGUGGAAUUCUCGGGUGUCAAGG"}}, "note": "In all, about 9,900 sequences were measured (“r (bound/input frequency ratio)”: median about 0.7, highest 2% from about 6.5 on). The sample holds the highest values, similar sequences and a random draw of the others, so the mix is not that of the screen."}
{"molecular_target": "TDP-43 (Homo sapiens, UniProt Q13148 1-414)", "sequence (Q13148 whole entry)": "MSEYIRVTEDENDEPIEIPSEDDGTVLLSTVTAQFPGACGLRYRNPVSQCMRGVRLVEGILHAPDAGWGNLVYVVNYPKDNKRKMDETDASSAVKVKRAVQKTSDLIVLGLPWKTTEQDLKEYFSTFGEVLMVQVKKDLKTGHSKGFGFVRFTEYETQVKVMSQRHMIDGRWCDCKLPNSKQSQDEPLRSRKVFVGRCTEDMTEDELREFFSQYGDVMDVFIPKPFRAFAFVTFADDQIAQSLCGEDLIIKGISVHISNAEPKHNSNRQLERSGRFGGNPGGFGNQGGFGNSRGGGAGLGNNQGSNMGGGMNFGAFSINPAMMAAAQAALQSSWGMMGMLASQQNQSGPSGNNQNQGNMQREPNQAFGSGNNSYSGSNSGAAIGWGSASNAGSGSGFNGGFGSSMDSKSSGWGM", "test": "RNA Bind-n-Seq with designed 260-mer pool; 25 mM Tris-HCl, 150 mM KCl, 3 mM MgCl2, BSA (printed 500 mg/mL), 20 units/mL SUPERase IN; pH not stated; 500 nM RNA pool, 1 h, 4 C; TDP-43 5, 50, 500 nM; high values mean tight binding", "conditions": "protein: recombinant; tags: SBP (GST cleaved off with PreScission; pGEX-GST-SBP)", "outline": "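In 25 mM Tris-HCl, 150 mM KCl, 3 mM MgCl2, BSA and SUPERase IN, 500 nM of an in vitro-transcribed 260-nt 3′ UTR oligo pool was incubated for 1 h at 4 °C with SBP-tagged TDP-43 (5, 50 or 500 nM) captured on streptavidin beads. RNA remaining after washes was biotin-eluted, reverse transcribed, PCR-amplified and sequenced. Binding, R, is the bound-sample abundance of each oligo, normalized to mapped reads, divided by its abundance in input. Each duplicate used a separate, independent protein batch.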"}
{"binder": "B1", "binding signal": "1.29 R (bound/input frequency ratio)"}
{"binder": "B2", "binding signal": "0.248 R (bound/input frequency ratio)"}
{"binder": "B3", "binding signal": "0.26 R (bound/input frequency ratio)"}
{"binder": "B4", "binding signal": "2.78 R (bound/input frequency ratio)"}
